Bioassay records (PubChem)
Only some compounds are listed: those with a hit (about 6.8% of all), similar ones and a draw of the others.
Spn MK inh – blocks S. pneumoniae mevalonate kinase. purified MK, PK/LDH-coupled NADH absorbance 340 nm. inhibition, % at 10 µM. 65,000 tested, 0.48% active;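 active means ranked among the strongest by inhibition in the single 10 µM screen, a fixed top-ranked set picked for dose follow-up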
Fluor 339 460 – intrinsic fluorescence of library compounds, ex339/em460 – biochemical, MLSMR library, data from DPM-DC assay, artefact control, profiling panel | compound autofluorescence, ex339/em460 nm, NADH buffer; hits give high values; 1 = no-compound wells, NADH background | fluorescence fold increase at 10 µM | 65,000 tested, 5.5% active | AID 709;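 active means at 10 µM, mean starting fluorescence two-fold or more over control wells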;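 further: signal is the first read of a kinetic run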
Spn DPM-DC inh – S. pneumoniae DPM-DC inhibition | purified DPM-DC, PK/LDH coupled NADH fluorescence | calls only at 10 µM | 65,000 tested, 0.49% active | AID 556;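 active means the 320 compounds with the highest percent inhibition in the single-dose primary screen, excluding strongly autofluorescent ones, cut at about 32% in these data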;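 further: kinetic rate of NADH fluorescence loss reporting ADP formed by the decarboxylase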
NADH enzymes – inhibition of NAD/NADH coupling enzymes, library profiling; coupled PK/LDH NADH assays, four targets; IC50, µM (series often up to 10 µM), inactives show at the highest dose inhibition; 65,000 tested, 0.02% active; AID 774;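 active means single-dose screening hits from any of four coupled enzyme assays that gave an IC50 when retested across doses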;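 further: the DPM-DC format reads NADH fluorescence rather than 340 nm absorbance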
A340 absorber – absorbance at 340 nm; compound absorbance at 340 nm, fold over control; fold change at 10 µM; 65,000 tested, under 10 active; AID 708;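 active means at 10 µM dose, initial 340 nm absorbance at least 2 fold that of control wells; inactive means change under 2 fold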;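 further: initial absorbance extrapolated from kinetic A340 decline of NADH oxidation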
Spn PMK inh – S. pneumoniae PMK inhibition. purified PMK, PK/LDH-coupled NADH absorbance 340 nm. inhibition, % at 10 µM. 65,000 tested, 0.49% active. AID 539;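 active means top-ranked compounds by inhibition in the single 10 µM screen, taking a fixed number of the strongest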;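 further: 0% = full reaction with DMSO carrier and 100% = background rate without enzyme reaction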
* marks the source's active call; other numbers are inactive results; i = inactive; nt = not tested or not shown; + = active, no number; [ ] = dose if it differs, or a comment.

SMILES	Spn MK inh	Fluor 339 460	Spn DPM-DC inh	NADH enzymes	A340 absorber	Spn PMK inh
Cc1ccccc1-c1coc2cc(O)ccc2c1=O	8.0	3.85*	nt	9.0%	1.17	10.0
CCOc1ccc(Cn2c(O)cc(=O)[nH]c2=O)cc1	0.0	1.06	i	3.0%	1	9.0
Nc1n[nH]c(S(=O)(=O)CCCc2ccccc2)n1	0.0	1.09	i	3.0%	1.04	9.0
COc1ccccc1N1CCN(CC(O)COc2ccc3c(C)cc(=O)oc3c2)CC1 (stereo not drawn)	3.0	1.75	i	6.0%	1.13	0.0
COc1ccccc1N1CCN(C2CCN(C(=O)c3cccs3)CC2)CC1	56.0*	1.02	i	19.0%	1.03	2.0
CCc1cc2c(CN3CCN(CC)CC3)cc(=O)oc2cc1O	1.0	3.78*	nt	5.0%	1.12	8.0
Cc1nccc2[nH]c(=O)c(C(=O)NC3CCN(Cc4ccccc4)CC3)cc12	6.0	1.12	i	2.0%	1.05	0.0
CN(C)c1ccc(-c2ccccc2)nn1	0.0	1.2	i	5.0%	1.07	15.0
CCOCCCn1c(=NC(C)=O)c(C(=O)OCC)cc2c(=O)n3ccccc3nc21	0.0	2.92*	nt	3.0%	1.02	8.0
Cc1csc(NC(=O)CSc2nnc(Cn3c(=O)sc4ccccc43)n2-c2ccccc2)n1	2.0	1.09	i	2.0%	1.05	3.0
CN(C(=O)c1ccno1)c1nnc(-c2ccccn2)s1	5.0	5.14*	nt	10.0%	1.05	15.0
CN(C)S(=O)(=O)c1cccc(C(=O)N2CCc3ccccc32)c1	5.0	1.09	i	3.0%	1.02	3.0
CC12C(=O)N(CCC(=O)O)C(=O)C1C1C=CC2C1 (stereo not drawn)	1.0	1.02	i	2.0%	0.97	9.0
Nc1nc(-c2nc3ccccc3[nH]2)cs1	2.0	1.1	i	1.0%	1.09	0.0
COc1ccccc1-c1c(C)oc2c(CN3CCN(C)CC3)c(O)ccc2c1=O	11.0	2.35*	nt	10.0%	1.07	8.0
Cc1ccc(-c2nnc3ccc(SCC(=O)Nc4cc(C)on4)nn23)cc1	3.0	2.01*	i	5.0%	1.01	10.0
CCOC(=O)CNC(=O)C(NC(=O)C1CCC(C)CC1)C(C)CC (stereo not drawn)	9.0	1.1	i	12.0%	1.03	10.0
COC(=O)C1=C(C)N(CC2CCCO2)C(=O)C1 (stereo not drawn)	0.0	1.1	i	0.0%	1.05	0.0
O=C1CSC(c2cn(-c3ccccc3)nc2-c2cc3ccccc3oc2=O)N1Cc1ccco1 (stereo not drawn)	7.0	5.02*	nt	11.0%	1.02	14.0
CCc1nc(N2CCCC2)c(C#N)c2c1CCCC2	0.0	1.62	i	4.0%	0.93	12.0
COc1ccc(CNc2oc(COc3ccc(Cl)cc3)nc2C#N)cc1	7.0	1.08	i	2.0%	1.02	0.0
COc1cccc2cc(C(=O)N3CCc4ccccc4C3)c(=O)oc12	5.0	1.2	i	5.0%	1.05	9.0
COC(=O)c1c(S(N)(=O)=O)c2ccccc2n1C	7.0	2.08*	nt	10.0%	1.03	12.0
COc1ccc(-c2oc3ncnc(NCCN4CCOCC4)c3c2-c2ccc(OC)cc2)cc1	9.0	3.8*	nt	9.0%	1.07	8.0
COc1ccccc1OCC(=O)Nc1cccc(C(=O)N2CCOCC2)c1	6.0	1.12	i	3.0%	1.06	4.0
SMILES	Spn MK inh	Fluor 339 460	Spn DPM-DC inh	NADH enzymes	A340 absorber	Spn PMK inh
N#Cc1cc2c(nc1SCC(=O)Nc1nccs1)CCCCC2	7.0	1.76	i	5.0%	1	0.0
CC(C)NC(=O)c1cc(=O)n(C)c(=O)n1C	6.0	1.1	i	2.0%	1.03	0.0
Cc1nc(N2CCOCC2)c(C#N)c2c1COC(C)(C)C2	0.0	2.29*	nt	0.0%	1.04	0.0
O=c1c2cccc3c2c(nn1CN1CCOCC1)-c1ccccc1-3	14.0	2.43*	i	12.0%	1.09	7.0
CCn1cc(C(=O)NCCc2ccccc2)c(=O)c2cc(F)c(N3CCN(C)CC3)cc21	0.0	1.56	i	4.0%	1.04	4.0
CCOC(=O)c1cc(-c2cccs2)nc2onc(C)c12	0.0	4.83*	nt	6.0%	1.04	11.0
O=C(CSc1ccc2nnc(-c3ccccc3)n2n1)N1CCCCC1	6.0	2.2*	i	8.0%	1.03	10.0
CCCCNC(=O)c1cccc(C(=O)NCCCC)c1	10.0	1.13	i	5.0%	1.04	6.0
CCCc1cc(-c2ccc(O)c(OCC)c2)c(C#N)c(N)n1	9.0	1.66	i	4.0%	1.07	0.0
O=C(CSc1nc(-c2ccccc2)cs1)N1CCN(C(=O)c2ccco2)CC1	0.0	1.1	i	10.0%	0.91	29.0*
O=c1c2c3nc4ccccc4nc3n(Cc3ccccc3)c2ncn1Cc1ccco1	11.0	3.28*	i	12.0%	1.07	0.0
O=C(NCC1CCCO1)c1ccccn1 (stereo not drawn)	6.0	1.19	i	6.0%	1	12.0
Cc1n[nH]c(C)c1S(=O)(=O)N1CCN(C(=O)c2ccco2)CC1	0.0	1.1	i	5.0%	0.99	15.0
COc1cccc(CNc2nc3nc(C)cc(C)n3n2)c1	6.0	2.64*	i	7.0%	1.03	11.0
N#CC1=C(c2ccccc2)N=P(N2CCOCC2)(N2CCOCC2)N=C1N1CCOCC1	0.0	1.1	i	7.0%	1.04	21.0
COCCN1CCn2c(nc3cc(NC(=O)NC4CCCCC4)ccc32)C1	9.0	3.72*	nt	9.0%	1.03	8.0
CC(=O)Nc1ccc(S(=O)(=O)N(Cc2ccco2)CC2CCCO2)cc1 (stereo not drawn)	6.0	1.09	i	4.0%	1	7.0
CCOC(=O)C(C)Oc1ccc2c(C)cc(=O)oc2c1C(C)=O (stereo not drawn)	4.0	1.17	i	6.0%	1.04	8.0
COC(=O)CSc1nc(C2CC2)cc(C(F)(F)F)c1C#N	0.0	1.14	i	7.0%	0.99	16.0
CCC(C)(C)n1nnnc1C(c1cccnc1)N1CCCc2ccccc21 (stereo not drawn)	0.0	1.06	i	9.0%	0.97	28.0*
CCN(Cc1ccccc1)S(=O)(=O)c1ccc(C(=O)Nc2nnc(-c3ccccc3OC)o2)cc1	2.0	3.78*	nt	8.0%	1.06	14.0
CCOc1ccc(-c2cc3nc(C4CCN(C(=O)OC(C)(C)C)CC4)c(C(=O)O)cn3n2)cc1	0.0	4.4*	nt	9.0%	1.07	17.0
COCCNC(=O)c1c(N)n(CCCn2ccnc2)c2nc3ccccc3nc12	10.0	3.84*	nt	12.0%	1.07	13.0
C=CCn1c(=N)c(C(=O)OCC)cc2c(=O)n3cc(C)ccc3nc21	5.0	2.06*	nt	3.0%	1.03	0.0
COc1ccc(-c2nnc(NC(=O)C(C)C)s2)c(OC)c1	26.0	2.09*	nt	17.0%	1.11	8.0
COc1ccc(C(=O)Nc2nc(-c3cccs3)cs2)cc1	0.0	1.21	i	5.0%	1	14.0
Cc1cc(=O)oc2cc(OCc3nnc(-c4ccccc4Br)o3)ccc12	5.0	4.51*	nt	9.0%	1.02	12.0
